According to the supplement of paper PMC6992640:

System: WHIM30 (cells of a triple-negative basal-like breast cancer xenograft)
Assay: cell viability of combination (% of vehicle); higher = less cytotoxic
Conditions: 1 µM; 72 h; partner dose: 10 nM
Protocol: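 PDX cells were treated for 72 h with each drug at 1 µM plus carfilzomib (10 nM; 100 nM for WHIM2). Luciferase viability is expressed as percent of vehicle.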

| SMILES | cell viability of combination |
| --- | --- |
| CC(C)COc1ccc(CNC(=O)N(Cc2ccc(F)cc2)C2CCN(C)CC2)cc1 [Pimavanserin] + CC(C)C[C@H](NC(=O)[C@H](CCc1ccccc1)NC(=O)CN1CCOCC1)C(=O)N[C@@H](Cc1ccccc1)C(=O)N[C@@H](CC(C)C)C(=O)[C@@]1(C)CO1 [Carfilzomib] | 15.8 |
| COC1=C(OC)C(=O)C(CCCCCCCCCCO)=C(C)C1=O [Idebenone] + CC(C)C[C@H](NC(=O)[C@H](CCc1ccccc1)NC(=O)CN1CCOCC1)C(=O)N[C@@H](Cc1ccccc1)C(=O)N[C@@H](CC(C)C)C(=O)[C@@]1(C)CO1 [Carfilzomib] | 17.5 |
| O=C(c1ccc(F)c(F)c1Nc1ccc(I)cc1F)N1CC(O)(C2CCCCN2)C1 (stereo unspecified) [Cobimetinib] + CC(C)C[C@H](NC(=O)[C@H](CCc1ccccc1)NC(=O)CN1CCOCC1)C(=O)N[C@@H](Cc1ccccc1)C(=O)N[C@@H](CC(C)C)C(=O)[C@@]1(C)CO1 [Carfilzomib] | 24.7 |
| CC(C)C(=O)OCC(=O)[C@@]12O[C@H](C3CCCCC3)O[C@@H]1C[C@H]1[C@@H]3CCC4=CC(=O)C=C[C@]4(C)[C@H]3[C@@H](O)C[C@@]12C [Ciclesonide] + CC(C)C[C@H](NC(=O)[C@H](CCc1ccccc1)NC(=O)CN1CCOCC1)C(=O)N[C@@H](Cc1ccccc1)C(=O)N[C@@H](CC(C)C)C(=O)[C@@]1(C)CO1 [Carfilzomib] | 31.2 |
| COc1cccc2c1C(=O)c1c(O)c3c(c(O)c1C2=O)CC(O)(C(=O)CO)CC3OC1CC(N)C(O)C(C)O1.Cl (stereo unspecified) [Doxorubicin (Adriamycin) HCl] + CC(C)C[C@H](NC(=O)[C@H](CCc1ccccc1)NC(=O)CN1CCOCC1)C(=O)N[C@@H](Cc1ccccc1)C(=O)N[C@@H](CC(C)C)C(=O)[C@@]1(C)CO1 [Carfilzomib] | 7.61 |
| Cl.Nc1ccn(C2OC(CO)C(O)C2O)c(=O)n1 (stereo unspecified) [Cytarabine hydrochloride] + CC(C)C[C@H](NC(=O)[C@H](CCc1ccccc1)NC(=O)CN1CCOCC1)C(=O)N[C@@H](Cc1ccccc1)C(=O)N[C@@H](CC(C)C)C(=O)[C@@]1(C)CO1 [Carfilzomib] | 18.8 |
| CCC(NC(=O)C(C)NC)C(=O)N1CC(O)CC1Cc1c(-c2[nH]c3cc(F)ccc3c2CC2CC(O)CN2C(=O)C(CC)NC(=O)C(C)NC)[nH]c2cc(F)ccc12 (stereo unspecified) + CC(C)C[C@H](NC(=O)[C@H](CCc1ccccc1)NC(=O)CN1CCOCC1)C(=O)N[C@@H](Cc1ccccc1)C(=O)N[C@@H](CC(C)C)C(=O)[C@@]1(C)CO1 [Carfilzomib] | 11.4 |
| CCOC(=O)c1c(CSc2ccccc2)n(C)c2cc(Br)c(O)c(CN(C)C)c12.Cl [Arbidol HCl] + CC(C)C[C@H](NC(=O)[C@H](CCc1ccccc1)NC(=O)CN1CCOCC1)C(=O)N[C@@H](Cc1ccccc1)C(=O)N[C@@H](CC(C)C)C(=O)[C@@]1(C)CO1 [Carfilzomib] | 22 |
| CCC(=C(c1ccccc1)c1ccc(OCCN(C)C)cc1)c1ccccc1.O=C(O)CC(O)(CC(=O)O)C(=O)O [Tamoxifen Citrate] + CC(C)C[C@H](NC(=O)[C@H](CCc1ccccc1)NC(=O)CN1CCOCC1)C(=O)N[C@@H](Cc1ccccc1)C(=O)N[C@@H](CC(C)C)C(=O)[C@@]1(C)CO1 [Carfilzomib] | 23.8 |
| COC(=O)NC(C(=O)N1CCCC1c1ncc(-c2ccc(-c3ccc(-c4cnc(C5CCCN5C(=O)C(NC(=O)OC)C(C)C)[nH]4)cc3)cc2)[nH]1)C(C)C (stereo unspecified) + CC(C)C[C@H](NC(=O)[C@H](CCc1ccccc1)NC(=O)CN1CCOCC1)C(=O)N[C@@H](Cc1ccccc1)C(=O)N[C@@H](CC(C)C)C(=O)[C@@]1(C)CO1 [Carfilzomib] | 25.3 |
| CC(CCC(=O)O)C1CCC2C3CCC4CC(O)CCC4(C)C3CCC12C (stereo unspecified) [Lithocholic Acid] + CC(C)C[C@H](NC(=O)[C@H](CCc1ccccc1)NC(=O)CN1CCOCC1)C(=O)N[C@@H](Cc1ccccc1)C(=O)N[C@@H](CC(C)C)C(=O)[C@@]1(C)CO1 [Carfilzomib] | 21.6 |
| CN(C)CCOc1ccc(C(=C(CCCl)c2ccccc2)c2ccccc2)cc1.O=C(O)CC(O)(CC(=O)O)C(=O)O [Toremifene Citrate] + CC(C)C[C@H](NC(=O)[C@H](CCc1ccccc1)NC(=O)CN1CCOCC1)C(=O)N[C@@H](Cc1ccccc1)C(=O)N[C@@H](CC(C)C)C(=O)[C@@]1(C)CO1 [Carfilzomib] | 17.1 |
| COc1ccc(CN2CCN(C(c3ccc(F)cc3)c3ccc(F)cc3)CC2)c(OC)c1OC.Cl.Cl [Lomerizine HCl] + CC(C)C[C@H](NC(=O)[C@H](CCc1ccccc1)NC(=O)CN1CCOCC1)C(=O)N[C@@H](Cc1ccccc1)C(=O)N[C@@H](CC(C)C)C(=O)[C@@]1(C)CO1 [Carfilzomib] | 15.6 |
| COc1cc2nccc(Oc3ccc(NC(=O)Nc4cc(C)on4)c(Cl)c3)c2cc1OC [Tivozanib (AV-951)] + CC(C)C[C@H](NC(=O)[C@H](CCc1ccccc1)NC(=O)CN1CCOCC1)C(=O)N[C@@H](Cc1ccccc1)C(=O)N[C@@H](CC(C)C)C(=O)[C@@]1(C)CO1 [Carfilzomib] | 18.1 |
| C1=C\COCc2cc(ccc2OCCN2CCCC2)Nc2nccc(n2)-c2cccc(c2)COC/1 [Pacritinib] + CC(C)C[C@H](NC(=O)[C@H](CCc1ccccc1)NC(=O)CN1CCOCC1)C(=O)N[C@@H](Cc1ccccc1)C(=O)N[C@@H](CC(C)C)C(=O)[C@@]1(C)CO1 [Carfilzomib] | 11.5 |
| Clc1ccc(C(Cn2ccnc2)OCc2ccsc2Cl)c(Cl)c1 (stereo unspecified) [Tioconazole] + CC(C)C[C@H](NC(=O)[C@H](CCc1ccccc1)NC(=O)CN1CCOCC1)C(=O)N[C@@H](Cc1ccccc1)C(=O)N[C@@H](CC(C)C)C(=O)[C@@]1(C)CO1 [Carfilzomib] | 16.9 |
